Assay results reported in PubChem BioAssay (EPA / NIEHS).
Inconclusive results are not listed. Active and inactive are the calls of the source. How the source made its calls, unless noted: active means hit-call score of the fitted dose curve at least 0.9, where 1 is the maximum; inactive means score below 0.9.

How the values were obtained:
[1] = biological target: Paired box protein Pax-6 (Homo sapiens) (UniProt P26367); experiment: ATG_Pax6_CIS: Attagene CIS-FACTORIAL HepG2 Assay for human Paired Box 6 (PAX6) (AID 2282956); conditions: HepG2 CIS-FACTORIAL PAX6 reporter transcription, RNA readout; actives raise or lower the signal
Outline: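 Multiplexed cis-reporter HepG2 system; 24 h treatment; reporter mRNA read by RT-PCR/CE fluorescence; bidirectional fit vs DMSO.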

[2] = ATG_PXRE_CIS: Attagene CIS-FACTORIAL HepG2 Assay for human Pregnane X Receptor Element (PXRE) (AID 2282957); conditions: HepG2 Attagene CIS-FACTORIAL PXRE reporter, mRNA; actives raise or lower the signal
Outline: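 Cis-element reporter mRNA in human hepatoma HepG2 cells is measured 24 h post-dosing by RT-PCR, primer-extension labeling and capillary electrophoresis; gain or loss of signal is fitted relative to DMSO.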

[3] = ATG_PPRE_CIS: Attagene CIS-FACTORIAL HepG2 Assay for human Peroxisome Proliferator-activated Response Element (PPRE) (AID 2282958); conditions: HepG2 PPRE cis-element reporter, Attagene transcription factor profiling; actives raise or lower the signal
Outline: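 Read-out: fluorescent reporter mRNA fragments resolved by capillary electrophoresis after RT-PCR. HepG2 cells carried transiently transfected PPRE-driven cis reporter constructs and were dosed for 24 h; gain or loss of signal fitted relative to DMSO.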

[4] = ATG_RORE_CIS: Attagene CIS-FACTORIAL HepG2 Assay for human RAR-related Orphan Receptor Element (RORE) (AID 2282959); conditions: HepG2 Attagene cis-factorial RORE reporter, mRNA; actives raise or lower the signal
Outline: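 Readout: fluorescent reporter mRNA by RT-PCR plus capillary electrophoresis, 24 h after dosing transfected HepG2 cells. Endogenous transcription factor activity on a cis promoter element is measured. Gain or loss of signal fitted against DMSO.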

[5] = ATG_Sox_CIS: Attagene CIS-FACTORIAL HepG2 Assay for human SRY-box transcription factor (SOX) (AID 2282960); conditions: HepG2 Attagene cis-factorial SOX reporter, mRNA; actives raise or lower the signal
Outline: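 Read-out: fluorescent RT-PCR products of SOX1-linked reporter transcripts resolved by capillary electrophoresis, fitted bidirectionally against DMSO. Transiently transfected HepG2 cells, 24 h after chemical exposure, endogenous transcription factor activity.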

[6] = biological target: Transcription factor Sp1 (Homo sapiens) (UniProt P08047); experiment: ATG_Sp1_CIS: Attagene CIS-FACTORIAL HepG2 Assay for human Specificity Protein 1 (Sp1) (AID 2282961); conditions: HepG2 Sp1 cis-reporter transcription, actives raise or lower the signal
Outline: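 Read-out: fluorescence of 6-FAM-labeled, HpaI-digested RT-PCR products separated by capillary electrophoresis. HepG2 cells carried transfected cis-element reporter units and were exposed to chemicals for 24 h; gain or loss of signal fitted relative to DMSO.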

[7] = ATG_SREBP_CIS: Attagene CIS-FACTORIAL HepG2 Assay for human Sterol Regulatory Element Binding (SREBP) (AID 2282962); conditions: HepG2 Attagene cis-factorial SREBP reporter, mRNA; actives raise or lower the signal
Outline: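 mRNA induction of transfected cis-promoter reporters in HepG2 cells, 24 h post-dose. Detection: RT-PCR with 6-FAM-labelled products, HpaI digest, capillary electrophoresis. DMSO served as negative control and baseline.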

[8] = biological target: Signal transducer and activator of transcription 3 (Homo sapiens) (UniProt P40763); experiment: ATG_STAT3_CIS: Attagene CIS-FACTORIAL HepG2 Assay for human Signal Transducer and Activator of Transcription 3 (STAT3) (AID 2282963); conditions: HepG2, Attagene cis-factorial STAT3 reporter transcription; actives raise or lower the signal
Outline: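 After a 24 h compound incubation, total RNA from MRTU-transfected HepG2 cells was converted to cDNA and reporter sequences PCR-amplified, labelled and profiled by capillary electrophoresis. Gain and loss of signal were referenced to DMSO.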

[9] = ATG_TA_CIS: Attagene CIS-FACTORIAL HepG2 Assay for human TA Basal Promoter (AID 2282964); conditions: HepG2 Attagene CIS-factorial TA basal promoter reporter; actives raise or lower the signal
Outline: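 Transient MRTU transfection of HepG2 preceded 24 h compound exposure. Reporter mRNA levels were then read by RT-PCR with capillary electrophoresis, and this background-control endpoint was fitted bidirectionally to DMSO.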

[10] = ATG_TCF_b_cat_CIS: Attagene CIS-FACTORIAL HepG2 Assay for human T-Cell-Factor with beta-catenin (TCF/b-cat) (AID 2282965); conditions: HepG2 TCF/beta-catenin cis-reporter transcription, actives raise or lower the signal
Outline: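 Endogenous transcription factor activity is captured through cis-promoter reporter constructs transiently introduced into human HepG2 liver cells. Induced reporter mRNA is measured after 24 h and fitted bidirectionally relative to DMSO.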

[11] = ATG_TAL_CIS: Attagene CIS-FACTORIAL HepG2 Assay for human TAL Basal Promoter (AID 2282966); conditions: HepG2 Attagene cis-factorial TAL promoter reporter; actives raise or lower the signal;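 further: background control endpoint measuring basal TAL promoter reporter mRNA not a specific factor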
Outline: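 In this cell-based multiplex, HepG2 liver cells bearing cis-promoter reporter constructs are dosed for 24 hours. Total RNA is reverse-transcribed and amplified, labelled fragments are sized by capillary electrophoresis, and signal changes are fitted bidirectionally versus DMSO.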

[12] = ATG_TGFb_CIS: Attagene CIS-FACTORIAL HepG2 Assay for human Transforming Growth Factor (TGF) (AID 2282967); conditions: HepG2 Attagene CIS TGFb reporter, mRNA transcription; actives raise or lower the signal
Outline: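 After a 24-hour incubation with compound, transfected HepG2 cells were lysed for RNA; reporter cDNA was amplified, fluorescently end-labeled and separated by CE. DMSO served as baseline for bidirectional fits.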

[13] = ATG_VDRE_CIS: Attagene CIS-FACTORIAL HepG2 Assay for human Vitamin D Receptor Element (VDRE) (AID 2282968); conditions: HepG2 VDRE cis-reporter transcription, actives raise or lower the signal
Outline: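 In transiently transfected HepG2 liver cells, gain or loss of reporter mRNA after 24 h exposure is scored relative to DMSO, using fluorescence detection by capillary electrophoresis of RT-PCR products.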

[14] = biological target: Nuclear receptor subfamily 1 group I member 3 (Homo sapiens) (UniProt Q14994); experiment: ATG_CAR_TRANS: Attagene TRANS-FACTORIAL HepG2 Assay for human Constitutive Androstane Receptor (CAR) (AID 2282969; active means hit-call score of the fitted dose curve at least 0.9, where 1 is the maximum;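 further: activators raise reporter mRNA above DMSO so AC50 marks induction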); conditions: HepG2 Attagene TRANS-FACTORIAL CAR reporter
Outline: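 Readout is reporter mRNA induction, quantified by fluorescent primer extension and capillary electrophoresis after RT-PCR. Cells were HepG2 transiently carrying chimeric NR-Gal4 constructs with GAL4-UAS reporters, treated for 24 h; activity scored upward from DMSO.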

[15] = biological target: Estrogen receptor (Homo sapiens) (UniProt P03372); experiment: ATG_ERa_TRANS: Attagene TRANS-FACTORIAL HepG2 Assay for human Estrogen Receptor alpha (ERa) (AID 2282970; active means hit-call score of the fitted dose curve at least 0.9, where 1 is the maximum); conditions: HepG2 Attagene TRANS ERa GAL4 reporter, mRNA
Outline: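 After 24 h of compound treatment, RNA from HepG2 cells bearing transfected GAL4-UAS reporter constructs is converted to cDNA, amplified and fluorescently labelled. Capillary electrophoresis resolves the ERa-linked reporter; DMSO serves as negative control.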

[16] = biological target: Steroid hormone receptor ERR1 (Homo sapiens) (UniProt P11474); experiment: ATG_ERRa_TRANS: Attagene TRANS-FACTORIAL HepG2 Assay for human Estrogen-Related Receptor alpha (ERRa) (AID 2282971; active means hit-call score of the fitted dose curve at least 0.9, where 1 is the maximum); conditions: HepG2 Attagene TRANS reporter, ERRa transactivation
Outline: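 Transfected HepG2, 24 h dosing, ERRa-Gal4 chimera driving GAL4-UAS reporter. Readout: reporter mRNA via RT-PCR plus capillary electrophoresis (fluorescence). Positive direction vs DMSO control.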

[17] = biological target: X-box-binding protein 1 (Homo sapiens) (UniProt P17861); experiment: ATG_Xbp1_CIS: Attagene CIS-FACTORIAL HepG2 Assay for human X-box Binding Protein 1 (XBP1) (AID 2282972); conditions: HepG2 XBP1 cis-element reporter, Attagene multiplex; actives raise or lower the signal
Outline: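 Fluorescence-labelled cDNA fragments from reporter transcripts, separated by capillary electrophoresis, give the signal. Source: HepG2 cells transfected with promoter-driven reporter units, harvested 24 h post-dose. DMSO served as reference for bidirectional curve fitting.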

[18] = ATG_M_19_TRANS: Attagene TRANS-FACTORIAL HepG2 Assay for M19 Transcription Factor (Internal Marker) (AID 2282974; active means hit-call score of the fitted dose curve at least 0.9, where 1 is the maximum); conditions: HepG2 Attagene TRANS-FACTORIAL M19 internal marker reporter
Outline: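 24 h chemical exposure of transiently transfected HepG2 (MRTU library). RNA → oligo(dT) RT → PCR → 6-FAM labelling → HpaI cut → CE fluorescence. Positive-direction fit vs DMSO baseline; background internal-marker readout.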

[19] = biological target: Estrogen-related receptor gamma (Homo sapiens) (UniProt P62508); experiment: ATG_ERRg_TRANS: Attagene TRANS-FACTORIAL HepG2 Assay for human Estrogen-Related Receptor gamma (ERRg) (AID 2282977; active means hit-call score of the fitted dose curve at least 0.9, where 1 is the maximum;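 further: hits increase reporter signal over DMSO so potencies reflect activators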); conditions: HepG2 Attagene TRANS reporter, ERRg transactivation
Outline: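 HepG2 cells transiently transfected with multiplexed GAL4-UAS reporter units and chimeric NR-Gal4 constructs were exposed to test chemicals for 24 h. Reporter mRNA was measured by RT-PCR, 6-FAM primer extension, HpaI digestion and capillary electrophoresis; gain-of-signal versus DMSO.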

[20] = ATG_GAL4_TRANS: Attagene TRANS-FACTORIAL HepG2 Assay for GAL4 (Internal Marker) (AID 2282976; active means hit-call score of the fitted dose curve at least 0.9, where 1 is the maximum); conditions: HepG2 Attagene TRANS GAL4 internal marker reporter
Outline: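 RT-PCR/capillary electrophoresis readout of reporter mRNA. HepG2, transient MRTU transfection (GAL4-UAS reporters), 24 h compound exposure. Background-control endpoint, positive direction vs DMSO baseline.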

Measured: AC50

Sequence of Transcription factor Sp1 (Homo sapiens) (P08047 whole entry, looked up): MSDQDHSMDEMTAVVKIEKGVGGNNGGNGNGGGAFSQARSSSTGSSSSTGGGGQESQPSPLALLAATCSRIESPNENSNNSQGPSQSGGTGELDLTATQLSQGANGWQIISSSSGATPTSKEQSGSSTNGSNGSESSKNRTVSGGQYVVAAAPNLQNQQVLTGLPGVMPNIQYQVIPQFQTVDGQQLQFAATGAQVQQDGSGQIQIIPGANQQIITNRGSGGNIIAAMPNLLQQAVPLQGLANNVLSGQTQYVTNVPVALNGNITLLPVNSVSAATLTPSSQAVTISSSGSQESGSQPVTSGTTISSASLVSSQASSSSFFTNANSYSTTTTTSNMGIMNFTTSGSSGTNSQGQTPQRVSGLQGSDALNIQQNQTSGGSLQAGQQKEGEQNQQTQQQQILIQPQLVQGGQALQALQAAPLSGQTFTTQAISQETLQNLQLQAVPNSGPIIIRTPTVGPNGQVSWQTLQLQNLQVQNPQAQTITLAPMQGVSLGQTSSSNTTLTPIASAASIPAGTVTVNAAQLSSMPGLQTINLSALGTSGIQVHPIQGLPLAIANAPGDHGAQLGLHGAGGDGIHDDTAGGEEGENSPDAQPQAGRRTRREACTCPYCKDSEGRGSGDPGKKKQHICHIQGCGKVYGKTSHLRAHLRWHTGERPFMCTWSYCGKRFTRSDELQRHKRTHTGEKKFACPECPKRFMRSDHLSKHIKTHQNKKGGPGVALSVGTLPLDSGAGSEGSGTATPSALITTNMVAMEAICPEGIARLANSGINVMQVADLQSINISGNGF
Sequence of X-box-binding protein 1 (Homo sapiens) (P17861 whole entry, looked up, the tested form may be a part): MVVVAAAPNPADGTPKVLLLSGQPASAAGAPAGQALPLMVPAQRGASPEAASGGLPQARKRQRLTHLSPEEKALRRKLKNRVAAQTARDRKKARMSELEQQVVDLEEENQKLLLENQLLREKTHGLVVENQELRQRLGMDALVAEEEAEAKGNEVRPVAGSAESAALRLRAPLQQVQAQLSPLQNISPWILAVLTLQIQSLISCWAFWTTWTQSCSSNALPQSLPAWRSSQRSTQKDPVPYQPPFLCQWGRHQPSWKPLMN
Sequence of Signal transducer and activator of transcription 3 (Homo sapiens) (P40763 whole entry, looked up): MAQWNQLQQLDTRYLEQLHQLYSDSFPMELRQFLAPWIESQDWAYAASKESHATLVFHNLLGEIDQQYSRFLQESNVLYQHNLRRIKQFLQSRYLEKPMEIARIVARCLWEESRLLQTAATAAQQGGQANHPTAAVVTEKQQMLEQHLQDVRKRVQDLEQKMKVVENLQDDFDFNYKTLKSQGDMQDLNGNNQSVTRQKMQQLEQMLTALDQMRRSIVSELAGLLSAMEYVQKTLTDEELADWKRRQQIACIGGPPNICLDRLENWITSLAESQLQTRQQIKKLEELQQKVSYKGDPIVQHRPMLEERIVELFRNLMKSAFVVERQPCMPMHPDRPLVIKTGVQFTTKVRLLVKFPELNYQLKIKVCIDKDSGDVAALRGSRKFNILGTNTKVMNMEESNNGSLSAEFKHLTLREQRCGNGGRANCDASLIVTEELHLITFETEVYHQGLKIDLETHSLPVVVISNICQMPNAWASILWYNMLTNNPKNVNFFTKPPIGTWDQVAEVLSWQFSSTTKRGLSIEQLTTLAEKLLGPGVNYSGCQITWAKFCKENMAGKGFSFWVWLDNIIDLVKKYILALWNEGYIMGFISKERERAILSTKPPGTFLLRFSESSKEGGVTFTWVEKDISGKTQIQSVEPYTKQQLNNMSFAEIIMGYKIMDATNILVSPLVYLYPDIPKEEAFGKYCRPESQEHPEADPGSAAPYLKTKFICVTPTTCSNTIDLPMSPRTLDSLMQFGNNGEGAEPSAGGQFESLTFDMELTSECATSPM
Sequence of Paired box protein Pax-6 (Homo sapiens) (P26367 whole entry, looked up): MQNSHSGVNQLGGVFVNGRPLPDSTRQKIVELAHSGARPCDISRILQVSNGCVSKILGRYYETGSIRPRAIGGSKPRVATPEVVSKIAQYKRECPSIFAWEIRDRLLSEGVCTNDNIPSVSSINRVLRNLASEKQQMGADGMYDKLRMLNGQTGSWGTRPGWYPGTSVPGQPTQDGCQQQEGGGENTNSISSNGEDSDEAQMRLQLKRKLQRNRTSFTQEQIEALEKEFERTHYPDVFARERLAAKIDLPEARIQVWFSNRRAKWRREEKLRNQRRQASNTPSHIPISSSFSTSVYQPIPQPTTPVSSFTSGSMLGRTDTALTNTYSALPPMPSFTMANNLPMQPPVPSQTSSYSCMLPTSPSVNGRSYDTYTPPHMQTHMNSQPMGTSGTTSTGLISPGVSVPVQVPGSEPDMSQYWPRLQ
Sequence of Nuclear receptor subfamily 1 group I member 3 (Homo sapiens) (Q14994 whole entry, looked up, the tested form may be a part): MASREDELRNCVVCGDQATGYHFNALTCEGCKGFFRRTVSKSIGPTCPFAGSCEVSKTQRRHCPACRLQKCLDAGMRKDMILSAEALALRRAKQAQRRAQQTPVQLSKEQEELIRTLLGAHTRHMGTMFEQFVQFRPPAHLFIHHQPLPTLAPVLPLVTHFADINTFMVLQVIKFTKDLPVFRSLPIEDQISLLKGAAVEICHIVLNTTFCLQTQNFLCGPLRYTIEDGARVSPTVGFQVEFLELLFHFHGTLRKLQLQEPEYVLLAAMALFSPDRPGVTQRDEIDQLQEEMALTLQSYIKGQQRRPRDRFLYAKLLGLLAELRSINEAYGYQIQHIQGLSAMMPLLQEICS
Sequence of Estrogen receptor (Homo sapiens) (P03372 whole entry, looked up, the tested form may be a part): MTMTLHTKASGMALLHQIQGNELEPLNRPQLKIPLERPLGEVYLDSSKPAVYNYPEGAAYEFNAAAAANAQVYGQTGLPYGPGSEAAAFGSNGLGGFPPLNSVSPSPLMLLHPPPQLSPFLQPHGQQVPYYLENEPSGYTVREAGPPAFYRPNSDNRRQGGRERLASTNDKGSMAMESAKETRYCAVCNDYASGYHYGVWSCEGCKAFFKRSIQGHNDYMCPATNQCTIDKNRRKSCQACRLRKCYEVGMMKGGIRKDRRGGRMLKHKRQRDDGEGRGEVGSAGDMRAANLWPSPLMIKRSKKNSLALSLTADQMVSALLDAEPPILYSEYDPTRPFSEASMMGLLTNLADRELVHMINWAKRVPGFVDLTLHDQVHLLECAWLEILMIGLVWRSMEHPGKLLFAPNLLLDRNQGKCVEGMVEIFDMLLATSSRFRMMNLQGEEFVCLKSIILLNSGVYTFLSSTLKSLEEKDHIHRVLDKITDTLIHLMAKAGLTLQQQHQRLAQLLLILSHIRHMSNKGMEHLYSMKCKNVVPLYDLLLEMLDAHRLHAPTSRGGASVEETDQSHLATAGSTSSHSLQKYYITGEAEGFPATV
Sequence of Steroid hormone receptor ERR1 (Homo sapiens) (P11474 whole entry, looked up, the tested form may be a part): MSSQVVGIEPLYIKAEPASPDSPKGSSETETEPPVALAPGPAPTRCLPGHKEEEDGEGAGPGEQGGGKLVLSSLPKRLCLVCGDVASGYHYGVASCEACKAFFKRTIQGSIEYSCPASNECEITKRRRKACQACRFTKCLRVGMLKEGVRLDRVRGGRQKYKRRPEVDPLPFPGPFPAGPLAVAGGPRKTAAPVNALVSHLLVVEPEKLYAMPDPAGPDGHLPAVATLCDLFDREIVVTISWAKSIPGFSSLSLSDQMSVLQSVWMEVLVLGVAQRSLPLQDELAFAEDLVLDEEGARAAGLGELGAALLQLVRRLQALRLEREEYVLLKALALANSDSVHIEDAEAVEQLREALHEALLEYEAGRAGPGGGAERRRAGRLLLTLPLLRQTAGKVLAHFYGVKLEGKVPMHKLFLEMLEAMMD
Sequence of Estrogen-related receptor gamma (Homo sapiens) (P62508 whole entry, looked up, the tested form may be a part): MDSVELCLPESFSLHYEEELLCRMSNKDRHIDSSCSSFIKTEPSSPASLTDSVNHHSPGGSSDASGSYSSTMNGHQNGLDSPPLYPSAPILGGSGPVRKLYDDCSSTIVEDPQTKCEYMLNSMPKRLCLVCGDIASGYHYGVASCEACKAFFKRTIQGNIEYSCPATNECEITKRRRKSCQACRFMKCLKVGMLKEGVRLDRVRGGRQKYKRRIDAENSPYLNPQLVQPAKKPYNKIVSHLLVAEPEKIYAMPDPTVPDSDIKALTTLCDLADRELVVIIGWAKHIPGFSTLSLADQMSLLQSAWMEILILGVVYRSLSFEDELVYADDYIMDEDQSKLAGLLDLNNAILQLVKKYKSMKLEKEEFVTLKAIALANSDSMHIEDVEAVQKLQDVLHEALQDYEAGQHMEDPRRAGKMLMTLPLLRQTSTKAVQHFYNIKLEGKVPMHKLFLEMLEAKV

O=C(O)CCCC[C@@H]1SC[C@@H]2NC(=O)N[C@@H]21
inactive: [1] | [2] | [3] | [4] | [5] | [6] | [7] | [8] | [9] | [10] | [11] | [12] | [13] | [14] | [15] | [16] | [17] | [18] | [19]

CN(C)c1ccc(N=Nc2ccccc2C(=O)O)cc1
active: [1] 35.1 µM | [2] 26.3 µM | [3] 17.8 µM | [5] 24.9 µM | [6] 40.8 µM | [10] 31.4 µM | [13] 16.4 µM | [17] 9.33 µM
inactive: [4] | [7] | [8] | [9] | [11] | [12] | [15]

c1ccc(CNCc2ccccc2)cc1
active: [2] 36 µM
inactive: [1] | [3] | [4] | [5] | [6] | [7] | [8] | [9] | [10] | [11] | [12] | [13] | [15] | [17] | [20]

CC(C)C1=CC2=CC[C@@H]3[C@](C)(CCC[C@@]3(C)C(=O)O)[C@H]2CC1
inactive: [3] | [6] | [8] | [10] | [14] | [16] | [17]
active: [1] 71.2 µM | [2] 1.33 µM | [4] 43.1 µM | [5] 169 µM | [7] 25.9 µM | [9] 89.6 µM | [11] 52.1 µM | [12] 0.551 µM | [13] 4.54 µM | [15] 31.9 µM

CC[C@H]1OC(=O)[C@H](C)[C@@H](O[C@H]2C[C@@](C)(OC)[C@@H](O)[C@H](C)O2)[C@H](C)[C@@H](O[C@@H]2O[C@H](C)C[C@H](N(C)C)[C@H]2O)[C@](C)(O)C[C@@H](C)C(=NOCOCCOC)[C@H](C)[C@@H](O)[C@]1(C)O
inactive: [1] | [2] | [3] | [4] | [5] | [6] | [7] | [8] | [9] | [10] | [11] | [12] | [13] | [15] | [17] | [18] | [20]

CC(=O)c1ccc2c(c1)CCCC2
active: [2] 26.4 µM
inactive: [1] | [3] | [4] | [5] | [6] | [7] | [8] | [9] | [10] | [11] | [12] | [13] | [15] | [17] | [18]

CCOC(=O)CC(C(C)=O)C(C)=O
inactive: [1] | [2] | [3] | [4] | [5] | [6] | [7] | [8] | [9] | [10] | [11] | [12] | [13] | [15] | [17] | [18]

C=CC(=O)NC(C)(C)CS(=O)(=O)O
inactive: [1] | [2] | [3] | [4] | [5] | [6] | [7] | [8] | [9] | [10] | [11] | [12] | [13] | [14] | [17] | [18]
